Screening data deposited in PubChem BioAssay by National Center for Advancing Translational Sciences (NCATS).
Shown are actives, neighbours in structure and some others; about 6% of the full set was active somewhere.
VDR inhibitor – Inhibitors of the vitamin D receptor (VDR): qHTS. 400,000 compounds, 0.93% hits. Vitamin D3 receptor (Homo sapiens), P11473. VDR-SRC2-3 peptide fluorescence polarization, 2 h. AID 504847, 2011. Potency, µM, inactives show max response, negative = inhibition, usual class: inhibitors
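Compounds are added to VDR with labelled SRC2-3 coactivator peptide and held 2 h at room temperature. Inhibition of the VDR–peptide interaction is then read as a change in fluorescence polarization.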
PLK1 PBD inh – qHTS for Inhibitors of PLK1-PDB (polo-like kinase 1 - polo-box domain): Primary Screen | Plk1 PBD binding of FITC phosphopeptide, fluorescence polarization | Potency, µM, inactives show max response, negative = inhibition, actives largely listed as inhibitors | 360,000 compounds, 2.8% hits | Serine/threonine-protein kinase PLK1 (Homo sapiens), P53350; further: series mostly up to about 57 µM; nearly all actives have a fitted effect of over 65% in size
Target sequence (P53350 whole entry, looked up, the tested form may be a part): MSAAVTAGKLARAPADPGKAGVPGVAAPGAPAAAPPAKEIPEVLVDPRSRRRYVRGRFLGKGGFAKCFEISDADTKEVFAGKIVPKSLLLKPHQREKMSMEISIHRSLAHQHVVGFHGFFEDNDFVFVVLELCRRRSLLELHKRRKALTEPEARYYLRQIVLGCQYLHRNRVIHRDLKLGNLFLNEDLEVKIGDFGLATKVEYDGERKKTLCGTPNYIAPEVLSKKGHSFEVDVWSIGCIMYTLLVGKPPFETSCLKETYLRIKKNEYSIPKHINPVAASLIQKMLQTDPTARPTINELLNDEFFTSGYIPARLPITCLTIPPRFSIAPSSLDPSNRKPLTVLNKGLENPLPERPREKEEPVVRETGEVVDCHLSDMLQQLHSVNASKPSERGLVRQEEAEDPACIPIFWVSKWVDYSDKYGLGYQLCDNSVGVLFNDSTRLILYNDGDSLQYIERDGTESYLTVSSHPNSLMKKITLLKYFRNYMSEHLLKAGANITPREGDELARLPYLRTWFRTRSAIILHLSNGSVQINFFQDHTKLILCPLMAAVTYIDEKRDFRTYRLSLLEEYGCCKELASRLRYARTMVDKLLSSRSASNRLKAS
Tau fibril ThT – qHTS for Inhibitors of Tau Fibril Formation, Thioflavin T Binding | Microtubule-associated protein tau (Homo sapiens), P10636 | recombinant tau K18 P301L, heparin-induced fibrillization, ThT fluorescence | Potency, µM (highest dose often 57.4 µM), for inactives: at the top dose activity, negative = inhibition, actives largely listed as inhibitors | 270,000 compounds, 2.1% hits | AID 1460, 2008; further: nearly all actives have a fitted effect of over 55% in size
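In this qHTS, human K18 P301L tau is incubated with compound and heparin for 6 hr at 37 C, and Thioflavin T fluorescence then reports fibril load.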
Tau FP inhib – qHTS for Inhibitors of Tau Fibril Formation, Fluorescence Polarization; Microtubule-associated protein tau (Homo sapiens), P10636; K18 P301L tau heparin fibrillization, Alexa594 FP, 6 h; Potency, µM (titrated, usually from 57.7 µM), for the others: at the highest dose activity, negative = inhibition, usual class: inhibitors; 280,000 compounds, 0.39% hits; further: nearly all actives have a fitted effect of over 55% in size
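FP of Alexa 594-tau after heparin (20 uM) induction. Substrate: human K18 P301L, 15 uM unlabeled, 0.24 uM labeled. Buffer 100 mM sodium acetate pH 7. 6 hr, 37 C.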
Sfp inh – qHTS Assay for Inhibitors of Bacillus subtilis Sfp phosphopantetheinyl transferase (PPTase); AID 1490, 2009; 310,000 compounds, 3.5% hits; Potency, µM, inactives show largest response in the series, negative = inhibition, actives largely listed as inhibitors; 4'-phosphopantetheinyl transferase ffp (Bacillus subtilis), Q9F4F7; Biochemical Sfp PPTase activity, qHTS;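 further: the enzyme is Sfp with the accession as filed and its product quenches rhodamine fluorescence; 0% = enzyme reaction without inhibitor and -100% = no enzyme wells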
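Step 1, compound plus 15 nM Sfp-PPTase, 15 min, room temperature. Step 2, add rhodamine-CoA (5 uM) and BHQ-2-YbbR (12.5 uM). Step 3, read 525/598 nm fluorescence at 0 and 30 min.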
Tau fluor counter – Counterscreen qHTS for Inhibitors of Tau Fibril Formation, Fluorescence Polarization; tau K18 P301L Alexa594 fluorescence, heparin fibrillization; Potency, µM (highest dose often 57.7 µM), for inactives: top-dose activity change, negative = decrease; 280,000 compounds, 0.93% hits; further: nearly all actives have a fitted effect of over 55% in size
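Human tau K18 P301L (15 uM unlabeled, 0.24 uM Alexa 594-labeled) in 100 mM sodium acetate pH 7 with 20 uM heparin, 6 hr at 37 C. ThT 30 uM added, 1 hr ambient; Alexa 594 FP and total fluorescence read at 555/632 nm.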
* hit, by the source's call; ? = inconclusive; . = not tested or not shown; [ ] = another dose, or the depositor's remark. The call rests on the fitted dose curve; in most records, active means well fitted curve in the direction sought with a large enough effect; inconclusive means small, poorly fitted or top-dose-only effect, or another doubt; inactive means no such curve, though single readings can be large; an effect the other way counts as inactive or inconclusive. Unless noted, on the % scale 0 is the no-effect control and ±100 the full control effect; potency means the concentration at half of the fitted maximal effect.

SMILES | VDR inhibitor | PLK1 PBD inh | Tau fibril ThT | Tau FP inhib | Sfp inh | Tau fluor counter
CCOC(=O)c1sc2nc(C)nc(N3CCN(S(=O)(=O)c4ccccc4)CC3)c2c1C | -8% | 24µM* | . | . | . | .
Cc1ccc2nc(N/N=C/c3ccco3)cc(C)c2c1 | 5% | 1% | 18µM* | 8% | -1% | ?
COC(=O)Nc1ccc(S(=O)(=O)N2CCCCCC2)cc1 | 11% | -1% | 4% | 9% | 9% | 2%
Cc1cccc(C)c1C(O)c1ncc(-c2ccc(F)cc2)[nH]1 (stereo not given) | . | 2% | . | . | . | .
CCCCCCCCCCOc1cc(OCCCCCCCCCC)cc(N(CC(=O)O)CC(=O)O)c1 | 50µM* | . | . | . | -7% | .
CCOC(=O)N1CC=C2C(C#N)=C(N)C(C#N)(C#N)[C@H](c3ccsc3)[C@H]2C1 | ? | -23% | ? | ? | -6% | -12%
O=C(Nc1ccccc1)Nc1cc(OCC(F)(F)F)cc(OCC(F)(F)F)c1 | 3% | -2% | -15% | 11µM* | 7% | ?
Cc1ccc(-c2nc3ccccc3c(=O)n2NC(=S)N(C)C)cc1 | -22% | 27µM* | 3% | -9% | 22µM* | 12%
CC(C)c1nc2sc3c(=O)[nH]c(=S)[nH]c3c2c2c1CCC2 | . | . | ? | 0% | -2% | -17%
COc1ccc(N2CCN(c3nc(=S)n(-c4ccccc4)c(C)c3C(C)=O)CC2)cc1 | 5% | -10% | 28µM* | ? | 0% | -24%
S=C(Nc1ccc2nc(-c3ccccn3)c(-c3ccccn3)nc2c1)N1CCCCCC1 | 6% | ? | ? | -2% | 40µM* | -21%
Nc1c(C(=O)O)sc2nc(-c3ccccc3)c3c(c12)CCCC3 | -25% | ? | ? | -9% | 35µM* | -19%
COc1cc2[nH]c3c(Cl)ncnc3c2cc1OC | -7% | -3% | ? | 1% | -9% | -16%
O=C(Nc1ccc(S(=O)(=O)N2CCCCC2)cc1)c1cccnc1Cl | -17% | 2% | . | . | . | .
Cc1cccc(-c2noc(CN(C3CCCCC3)S(=O)(=O)c3ccc(F)cc3)n2)c1 | 14% | . | ? | -11% | . | ?
CCCCC1=CC2=C(c3ccco3)C(=O)C(C)(OC(=O)c3ccc(OC)cc3)C(=O)C2=CN1CCCCO (stereo not given) | -13% | -17% | ? | -4%[11.6 µM] | ? | -13%[11.6 µM]
CSc1ccccc1NC(=O)C1CCCO1 (stereo not given) | 0% | -16% | -5% | -1% | 79µM* | 6%
COc1ccc(NC(=O)C2CCN(S(=O)(=O)c3cn(C)nc3C)CC2)cc1 | 15% | -15% | . | . | 5% | .
Cc1cc(C(=O)COC(=O)C(C)NC(N)=O)c(C)n1Cc1ccco1 (stereo not given) | -1% | -14% | -5% | 1% | 7% | -5%
c1csc(-c2nn3c(C4CCCCC4)nnc3s2)c1 | -17% | 0% | . | . | . | .
CO[C@@H]1CN(C)C(=O)c2ccc(NC(=O)c3ccccc3F)cc2OC[C@@H](C)N(CC2CCOCC2)C[C@@H]1C | . | -6% | . | . | . | .
Cc1nn2c(-c3ccc(F)cc3)ccnc2c1Br | -8% | -5% | . | . | 10% | .
Clc1cccc(CSc2ccc(-c3ccco3)nn2)c1 | ? | -12% | ? | 3% | 35µM* | -18%
CCc1ccc(NC(=O)CCS(=O)(=O)c2cccc3nsnc23)cc1 | -2% | -24% | ? | -11% | 79µM* | -18%
